# Measurements taken from PubChem BioAssay (Tox21).
# Inconclusive results are not listed. Entries that show only a call come without a potency. Calls of active or inactive are those of the source. Calls come from the whole dose curve; as a rule, active = well fitted inhibition curve with a large enough effect in the signal ratio in the repeat runs; inconclusive = weak or mixed curves, or effect the other way; inactive = flat fitted curve, though single readings scatter; the % refers to the signal ratio. Positions of bridges follow the written chain, without caps; N, C: chain ends. Non-standard residues stand in square brackets, D forms with d. Residues, ends and D or L forms follow the SMILES beside them. *: point of attachment. X1 = CC[C@@H](C)[C@@H](N)C1=N[C@H](C(=O)*)CS1; d(aIle) = CC[C@H](C)[C@@H](N)C(=O)O; dOrn = NCCC[C@@H](N)C(=O)O
# Experiment: qHTS assay for small molecule disruptors of the mitochondrial membrane potential (AID 720635)
# Conditions: HepG2 mitochondrial membrane potential, Mito-MPS dye ratio; series mostly up to 83.2 µM
# Excerpt: U.S. Tox21 Program National Center for Advancing Translational Sciences [NCATS] NIH Chemical Genomics Center [NCGC] U.S. Environmental Protection Agency [EPA] National Institutes of Environmental Health Sciences [NIEHS] National Toxicology Program [NTP] U.S. Food and Drug Administration [FDA] Tox21 Assay Overview: Mitochondrial membrane potential (MMP), one of the parameters for mitochondrial function, is generated by mitochondrial electron transport chain that creates an electrochemical gradient by a series of redox reactions. This gradient drives the synthesis of ATP, a crucial molecule for various cellular processes. Measuring MMP in living cells is commonly used to assess the effect of chemicals on mitochondrial function. […] The dye accumulates in the mitochondria of healthy cells as aggregates, with red fluorescence. The mitochondrial potential collapses and the dye can no longer accumulate in the mitochondria and remains in the cytoplasm in monomers, with green fluorescence.
# Tox21 Assay Protocol Summary: 2,000 HepG2 cells in 5 uL/well were dispensed into black, clear-bottom 1536-well plates using a Multidrop Combi (Thermo Scientific) dispenser. The assay plates were incubated overnight at 37C to allow cells to attach to the wells, followed by the transfer of 23 nL compound or DMSO vehicle by a pin tool (Kalypsys). The plates were incubated for 1 hr at 37C and 5% CO2, followed by the addition of 5 uL of 2X Mito-MPS dye (BD Biosciences) into each well using Flying Reagent Dispenser (Aurora Discovery) and then following 30 min incubation at 37C. Fluorescence intensity (490nm excitation and 535nm emission for monomers; and 540nm excitation and 590nm emissions for aggregates) was measured using an Envision plate reader.
# Potency is the fitted concentration of half-maximal effect.
row,Compound,Potency
1,Cc1cc(CC(C)CC(C)(C)C)n(O)c(=O)c1 (stereo not given) (tested in a mixture with another compound),3.35 µM (active)
2,CC1CCCC(C)N1NC(=O)c1ccc(Cl)c(S(N)(=O)=O)c1 (stereo not given),inactive
3,CC1(C)S[C@@H]2[C@H](N3C(=O)C(c4ccccc4)NC3(C)C)C(=O)N2[C@H]1C(=O)O (stereo not given in full),inactive
4,CC(=O)OCC(=O)[C@@]1(O)CC[C@H]2[C@@H]3C[C@H](C)C4=CC(=O)C=C[C@]4(C)[C@H]3[C@@H](O)C[C@@]21C,inactive
5,CC[C@@H](C)[C@@H](N)C1=N[C@H](C(=O)N[C@@H](CC(C)C)C(=O)N[C@@H](CCC(=O)O)C(=O)N[C@@H](C(=O)N[C@@H]2CCCCNC(=O)[C@@H](CC(N)=O)NC(=O)[C@@H](CC(=O)O)NC(=O)[C@@H](Cc3cnc[nH]3)NC(=O)[C@@H](Cc3ccccc3)NC(=O)[C@@H]([C@H](C)CC)NC(=O)[C@@H](CCCN)NC2=O)[C@@H](C)CC)CS1 (X1-LE[d(aIle)][dK][dOrn][dI][dF][dH][dD][dN]; lactam 4-C),inactive
6,OCl,inactive
7,O=C(O)CCCC/C=C(\c1ccccc1)c1cccnc1,inactive
8,CC(C)OC(=O)Nc1ccc2nc(-c3cscn3)[nH]c2c1,9.87 µM (active)
9,CC12CCC(C[N+](C)(CCC[N+](C)(C)C)C1)C2(C)C (stereo not given),inactive
10,CC[N+](CC)(CC)CCC(O)(c1ccccc1)C1CCCCC1 (stereo not given),inactive
11,CC1CCCCN1CCCOC(=O)c1ccccc1 (stereo not given),inactive
12,C/C(=C\C(=O)OCCCCCCCCC(=O)O)C[C@@H]1OC[C@H](C[C@@H]2O[C@H]2[C@@H](C)[C@H](C)O)[C@@H](O)[C@H]1O,inactive
13,CCC(O)c1ccccc1 (stereo not given),inactive
14,O=C(O)c1cc(=O)c2c3nc4ccccc4oc-3cc(=O)c2[nH]1,21.1 µM (active)
15,CC[C@H]1OC(=O)[C@H](C)C(=O)[C@H](C)[C@@H](O[C@@H]2O[C@H](C)C[C@H](N(C)C)[C@H]2O)[C@](C)(OC)C[C@@H](C)C(=O)[C@H](C)[C@H]2N(CCCCn3cnc(-c4cccnc4)c3)C(=O)O[C@]12C,inactive
16,NC[C@@H]1CC[C@@H](N)[C@@H](O[C@H]2[C@H](O)[C@@H](O[C@H]3O[C@H](CO)[C@@H](O)[C@H](N)[C@H]3O)[C@H](N)C[C@@H]2N)O1,inactive
17,NC(=O)[C@@H]1CCCN1C(=O)[C@H](Cc1cnc[nH]1)NC(=O)[C@@H]1CCC(=O)N1,inactive
18,C[C@H](NCCc1ccc(O)cc1)[C@H](O)c1ccc(O)cc1,inactive
19,CC[C@@H](C(=O)[C@@H](C)[C@@H](O)[C@H](C)CCc1ccc(C)c(O)c1C(=O)O)[C@H]1O[C@](CC)([C@H]2CC[C@](O)(CC)[C@H](C)O2)C[C@@H]1C,1.06 µM (active)
20,NC(=O)C1c2ccccc2CCc2ccccc21,inactive

row,Compound,Potency
1,CC(C)NCC1CCc2cc(CO)c([N+](=O)[O-])cc2N1 (stereo not given),inactive
2,C[C@]12O[C@H](C[C@]1(O)CO)n1c3ccccc3c3c4c(c5c6ccccc6n2c5c31)CNC4=O,3.76 µM (active)
3,COc1cc(NS(C)(=O)=O)ccc1Nc1c2ccccc2nc2ccccc12,8.8 µM (active)
4,OCCCNc1ccccc1,inactive
5,C[C@@H]1C[C@H]2[C@@H]3C[C@H](F)C4=CC(=O)C=C[C@]4(C)[C@@]3(Cl)[C@@H](O)C[C@]2(C)[C@H]1C(=O)COC(=O)C(C)(C)C,inactive
6,C=N[C@@H](C(=O)N[C@@H]1C(=O)N2[C@@H]1SC(C)(C)[C@@H]2C(=O)O)c1ccccc1,inactive
7,CO/N=C(\C(=O)N[C@@H]1C(=O)N2C(C(=O)O)=C(C[N+]3(C)CCCC3)CS[C@H]12)c1csc(N)n1,inactive
8,O=C(O)[C@@H]1C[C@H](CP(=O)(O)O)CCN1,inactive
9,CC1(C)C[C@@H]1C(=O)N/C(=C\CCCCSC[C@H](N)C(=O)O)C(=O)O,inactive
10,C=C1C(=C/C=C2\CCC[C@]3(C)[C@@H]([C@H](C)CCCC(C)C)CC[C@@H]23)C[C@@H](O)C[C@@H]1O,29.8 µM (active)
11,CC[C@@H](C)[C@H](N)C(=O)O,inactive
12,O=C1c2ccccc2-c2n[nH]c3cccc1c23,0.784 µM (active)
13,CCOc1ccc(NC(=S)Nc2ccc(OCC)cc2)cc1,11.9 µM (active)
14,CCN(CC)C(=O)[C@]1(c2ccccc2)C[C@@H]1CN,inactive
15,Cc1cccc(C)c1NC(=O)C1CCCCN1C (stereo not given),inactive
16,CC(C)[C@H](NC(=O)[C@H](CC(=O)O)NC(=O)[C@H](CCCCN)NC(=O)[C@@H](N)CCCN=C(N)N)C(=O)N[C@@H](Cc1ccc(O)cc1)C(=O)O (H-RKDVY-OH),inactive
17,NC(N)=NCC1COC2(CCCCC2)O1 (stereo not given),inactive
18,CC(C)c1ncc([N+](=O)[O-])n1C,inactive
19,CC(=O)Nc1ccc(OC(C)=O)cc1,inactive
20,CCCCCCCCCCCCN1CCCC1=O,68.6 µM (active)
